Inconclusive results are not listed. A call without a number means that no potency is given here. Calls of active or inactive are those of the source. Calls come from the whole dose curve; as a rule, active = well fitted curve in the direction sought with a large enough effect; inconclusive = small, poorly fitted or top-dose-only effect, or another doubt; inactive = no such curve, though single readings can be large; an effect the other way counts as inactive or inconclusive.
Assay: qHTS to identify inhibitors of the type 1 interferon - major histocompatibility complex class I in skeletal muscle: primary screen against the NCATS LOPAC collection (AID 1347405);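 note: lytic HiBiT luminescence reporting HLA-B protein level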; note: potency is the fitted concentration of half-maximal effect
Conditions: iHSKM muscle cells, IFN-b-induced MHC-I HiBiT luminescence, 24 h; series mostly up to 45.9 µM
Summary of the method: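 Immortalized human C25cl48 myoblasts with HiBiT knocked into endogenous HLA-B*08:01 were stimulated with 4.0 ng/ml IFN-beta and given compounds in a 7-point, 1:4.3 titration from 46 uM final; after 24 hrs, lytic HiBiT luminescence was read.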
In the case of `CC(C)(C)c1o[nH]c(=O)c1CC(N)C(=O)O` (stereo not given), the Potency is reported as “inactive”. With `CC(=O)NBr` the Potency was “inactive”. In the case of `NC(C(=O)O)c1cc(=O)[nH]o1` (stereo not given), the Potency is reported as “inactive”. With `CCCN(CCC)[C@H]1CCc2c(F)ccc(O)c2C1` the Potency was “inactive”. For `Cc1c2ccncc2c(C)c2c1[nH]c1ccccc12`, the Potency was 7.08 µM (active). In the case of `C[N+](C)(C)CC#CCN1CCCC1=O`, the Potency is reported as “inactive”. In the case of `CCCN1CCc2cccc3c2[C@H]1Cc1ccc(O)c(O)c1-3`, the Potency is reported as “inactive”. For `CO[C@H]1CC=C2CCN3CCC4=C(CC(=O)OC4)[C@]23C1`, the Potency was “inactive”. In the case of `CCCN(CCC)C1CCc2cccc(O)c2C1` (stereo not given), the Potency is reported as “inactive”. In the case of `CC(C)(O)[C@@H]1C2OC(=O)[C@@H]1[C@]1(O)C[C@H]3O[C@]34C(=O)O[C@H]2[C@]14C` (tested in a mixture with another compound), the Potency is reported as “inactive”. With `NCCCP(=O)(O)O` the Potency was “inactive”.

Assay: qHTS for inhibitors of adenylyl cyclases using a fission yeast platform: a pilot screen against the NCATS LOPAC library (AID 1347410)
Conditions: S. pombe CHP2027, fbp1-GFP fluorescence, 18 h; series mostly up to 57.5 µM
Summary of the method: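 S. pombe CHP2027 (AC9-GNAS-PDE4D2) carrying a PKA-repressed fbp1-GFP reporter was exposed to LOPAC compounds (final up to 57 µM) for 18 h at 30C in the dark, in EMM with histidine, lysine and uracil; GFP gain-of-signal read by laser scanning cytometry.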
With `CCCN1CC[C@@H]2c3cc(O)ccc3CC[C@@H]21` the outcome was “inactive”. In the case of `CN(C(=O)Cc1ccc(Cl)c(Cl)c1)C(CN1CCCC1)c1cccc(OCC(=O)O)c1` (stereo not given), the outcome is reported as “inactive”. For `N[C@@H](Cn1oc(=O)[nH]c1=O)C(=O)O`, the outcome was “inactive”. In the case of `N#C/C(=C/c1ccc(O)c(O)c1)C(N)=S`, the outcome is reported as “inactive”. For `CCCN1CCc2cc(O)cc3c2[C@H]1Cc1ccc(O)c(O)c1-3`, the outcome was “inactive”. In the case of `CCn1cnc2c(Nc3cccc(Cl)c3)nc(N[C@@H]3CCCC[C@@H]3N)nc21`, the outcome is reported as “inactive”. With `NCCc1c[nH]c2ccc(C(N)=O)cc12` the outcome was “inactive”. In the case of `CC(N)[C@H](O)c1ccc(O)c(O)c1` (stereo not given in full), the outcome is reported as “inactive”. For `NC(CCCCCP(=O)(O)O)C(=O)O` (stereo not given), the outcome was “inactive”. For `NC(N)=NOCC[C@H](N)C(=O)O`, the outcome was “inactive”. For `CC(N)c1cccc(Cl)c1Cl` (stereo not given), the outcome was “inactive”. With `CC12NC(Cc3ccccc31)c1ccccc12` (stereo not given) the outcome was “inactive”. In the case of `C[N+]1(C)C2CCC1CC(OC(=O)c1c[nH]c3ccccc13)C2` (stereo not given), the outcome is reported as “inactive”. For `CC(C)NP(=O)(NC(C)C)OP(=O)(NC(C)C)NC(C)C`, the outcome was “inactive”. With `Clc1cc(I)cc(Cl)c1NC1=NCCN1` the outcome was “inactive”. With `COc1ccc2c(c1)C13CCCCC1C(C2)N(C)CC3` (stereo not given) the outcome was “inactive”. In the case of `CCCN(CCC)[C@@H]1CCc2cccc(O)c2C1`, the outcome is reported as “inactive”. For `CC(N)Cc1c[nH]c2ccc(OCc3cccs3)cc12` (stereo not given), the outcome was “inactive”. In the case of `NCC(CP(=O)(O)O)c1ccc(Cl)cc1` (stereo not given), the outcome is reported as “inactive”. For `CC(=O)OCC1=C(C(=O)O)N2C(=O)[C@@H](NC(=O)CCC[C@@H](N)C(=O)O)[C@H]2SC1`, the outcome was “inactive”. With `CC(C)(C)c1o[nH]c(=O)c1CC(N)C(=O)O` (stereo not given) the outcome was “inactive”. In the case of `O=C1/C(=C/c2ccccc2)C[C@@]2(O)[C@H]3Cc4ccc(O)c5c4[C@@]2(CCN3CC2CC2)[C@H]1O5`, the outcome is reported as “inactive”. For `CC(=O)NBr`, the outcome was “inactive”. For `NC(C(=O)O)c1cc(=O)[nH]o1` (stereo not given), the outcome was “inactive”. With `CCCN(CCC)[C@H]1CCc2c(F)ccc(O)c2C1` the outcome was “inactive”. For `Cc1c2ccncc2c(C)c2c1[nH]c1ccccc12`, the outcome was “inactive”. In the case of `C[N+](C)(C)CC#CCN1CCCC1=O`, the outcome is reported as “inactive”. For `CCCN1CCc2cccc3c2[C@H]1Cc1ccc(O)c(O)c1-3`, the outcome was “inactive”. With `CO[C@H]1CC=C2CCN3CCC4=C(CC(=O)OC4)[C@]23C1` the outcome was “inactive”. In the case of `CCCN(CCC)C1CCc2cccc(O)c2C1` (stereo not given), the outcome is reported as “inactive”. In the case of `CC(C)(O)[C@@H]1C2OC(=O)[C@@H]1[C@]1(O)C[C@H]3O[C@]34C(=O)O[C@H]2[C@]14C` (tested in a mixture with another compound), the outcome is reported as “inactive”. With `NCCCP(=O)(O)O` the outcome was “inactive”. With `[Cl-].[Cl][Pt].[NH2-].[NH2-].c1ccncc1` the outcome was “inactive”.

Assay: Validation qHTS assay for inhibitors of Activation Induced Cytidine Deaminase (AID): UDG Counterscreen signal (AID 1347427)
Conditions: biochemical UDG counterscreen, fluorescence signal; series mostly up to 115 µM
Summary of the method: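 Counterscreen read of UDG activity (2 U/mL, 4/3x) in the FRET deamination format with AID (1 uM, 4/3x), DJC20/DJC23 substrates (250 nM, 4x), 4 h at room temperature. NaOH stop, fluorescence at 560 ex/665 em.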
With `CCCN1CC[C@@H]2c3cc(O)ccc3CC[C@@H]21` the Potency was “inactive”. With `CN(C(=O)Cc1ccc(Cl)c(Cl)c1)C(CN1CCCC1)c1cccc(OCC(=O)O)c1` (stereo not given) the Potency was “inactive”. With `N[C@@H](Cn1oc(=O)[nH]c1=O)C(=O)O` the Potency was “inactive”. In the case of `N#C/C(=C/c1ccc(O)c(O)c1)C(N)=S`, the Potency is reported as “inactive”. With `CCCN1CCc2cc(O)cc3c2[C@H]1Cc1ccc(O)c(O)c1-3` the Potency was “inactive”. For `CCn1cnc2c(Nc3cccc(Cl)c3)nc(N[C@@H]3CCCC[C@@H]3N)nc21`, the Potency was “inactive”. In the case of `NCCc1c[nH]c2ccc(C(N)=O)cc12`, the Potency is reported as “inactive”. In the case of `CC(N)[C@H](O)c1ccc(O)c(O)c1` (stereo not given in full), the Potency is reported as “inactive”. In the case of `NC(CCCCCP(=O)(O)O)C(=O)O` (stereo not given), the Potency is reported as “inactive”. For `NC(N)=NOCC[C@H](N)C(=O)O`, the Potency was “inactive”. With `CC(N)c1cccc(Cl)c1Cl` (stereo not given) the Potency was “inactive”. With `CC12NC(Cc3ccccc31)c1ccccc12` (stereo not given) the Potency was “inactive”. In the case of `C[N+]1(C)C2CCC1CC(OC(=O)c1c[nH]c3ccccc13)C2` (stereo not given), the Potency is reported as “inactive”. With `CC(C)NP(=O)(NC(C)C)OP(=O)(NC(C)C)NC(C)C` the Potency was “inactive”. For `Clc1cc(I)cc(Cl)c1NC1=NCCN1`, the Potency was “inactive”. With `COc1ccc2c(c1)C13CCCCC1C(C2)N(C)CC3` (stereo not given) the Potency was “inactive”. With `CCCN(CCC)[C@@H]1CCc2cccc(O)c2C1` the Potency was “inactive”. For `CC(N)Cc1c[nH]c2ccc(OCc3cccs3)cc12` (stereo not given), the Potency was “inactive”. With `NCC(CP(=O)(O)O)c1ccc(Cl)cc1` (stereo not given) the Potency was “inactive”. With `CC(=O)OCC1=C(C(=O)O)N2C(=O)[C@@H](NC(=O)CCC[C@@H](N)C(=O)O)[C@H]2SC1` the Potency was “inactive”. With `CC(C)(C)c1o[nH]c(=O)c1CC(N)C(=O)O` (stereo not given) the Potency was “inactive”. With `CC(=O)NBr` the Potency was “inactive”. With `NC(C(=O)O)c1cc(=O)[nH]o1` (stereo not given) the Potency was “inactive”. For `CCCN(CCC)[C@H]1CCc2c(F)ccc(O)c2C1`, the Potency was “inactive”. For `Cc1c2ccncc2c(C)c2c1[nH]c1ccccc12`, the Potency was “inactive”. In the case of `C[N+](C)(C)CC#CCN1CCCC1=O`, the Potency is reported as “inactive”. With `CCCN1CCc2cccc3c2[C@H]1Cc1ccc(O)c(O)c1-3` the Potency was “inactive”. With `CO[C@H]1CC=C2CCN3CCC4=C(CC(=O)OC4)[C@]23C1` the Potency was “inactive”. With `CCCN(CCC)C1CCc2cccc(O)c2C1` (stereo not given) the Potency was “inactive”. In the case of `CC(C)(O)[C@@H]1C2OC(=O)[C@@H]1[C@]1(O)C[C@H]3O[C@]34C(=O)O[C@H]2[C@]14C` (tested in a mixture with another compound), the Potency is reported as “inactive”. With `NCCCP(=O)(O)O` the Potency was “inactive”.

— PubChem BioAssay (NCATS)
